Assay outcomes deposited in PubChem BioAssay by National Center for Advancing Translational Sciences (NCATS).
In the library only some 14% were active in any assay of this set; here they are far more common.
LASV entry inh: Lassa virus entry inhibition; Lassa virus pseudotype entry inhibition, cell reporter; Potency, µM (top dose mostly 37.9 µM), for the others: top-dose activity change, negative = inhibition, most hits filed as inhibitors; 1.2% of 300,000 active; AID 540256; calls by dose curve; tested in HEK293 cells; also: potency is read from the fitted curve at half-maximal effect; nearly all actives have a fitted effect of over 50% in size
Pf growth 48h: P. falciparum growth inhibition at 48 hours (one generation); P. falciparum luciferase growth in erythrocytes, 48 h; Potency, µM (top dose mostly 28.7 µM), for inactives: at the highest dose activity change, negative = inhibition, actives largely listed as inhibitors; 5.9% of 310,000 active; AID 504832; also: potency is read from the fitted curve at half-maximal effect
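Erythrocytes infected with P. falciparum carrying an integrated firefly luciferase reporter (2% hematocrit, 0.1% parasitemia final) were exposed to compounds in RPMI 1640 with 0.5% Albumax at 37 C, 5% CO2. Growth inhibition was scored as reduced luminescence.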
HCMV antiviral: human cytomegalovirus inhibition; activity change, negative = inhibition, % at 57.5 µM; HFF cells, HCMV-luciferase reporter, 72 h; active compounds read low; 4.5% of 410,000 active; in the data active = activity change below about -60%; inconclusive = no clear call, values can overlap the other calls; inactive = above about -39%
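Human foreskin fibroblasts infected with luciferase-reporter HCMV at MOI 1 PFU/cell, compounds at two doses. Luciferase measured 72 h post infection; normalized to buffer-only basal and Salinomycin (10uM) controls.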
Marburg entry inh: Marburg virus entry inhibition | Marburg virus pseudotyped entry inhibition, cell reporter | Potency, µM (highest dose often 37.8 µM), for the others: at the highest dose activity change, negative = inhibition, hits mostly inhibitors | 1.8% of 300,000 active | AID 540276; calls by dose curve; tested in HEK293 cells; also: potency is read from the fitted curve at half-maximal effect
Pf growth 96h: P. falciparum growth inhibition at 96 hours; P. falciparum luciferase reporter growth, 96 h; Potency, µM (titrated, usually from 28.7 µM), for inactives: at the top dose activity change, negative = inhibition, usual class: inhibitors; 6.9% of 320,000 active; also: potency is read from the fitted curve at half-maximal effect
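Two parasite generations (96 h, 37 C, 5% CO2) of compound exposure in infected erythrocytes (0.05% parasitemia, 2% hematocrit). Luciferase-reporter P. falciparum; decreased luminescence indicates inhibited growth, aimed at apicoplast-acting delayed death.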
HCV inh: inhibitors of hepatitis C virus infection; Huh7.5.1 HCVcc-Cre infection, luciferase reporter, 44 h; Potency, µM (doses to about 41.8 µM), for inactives: top-dose activity change, negative = inhibition, usual class: inhibitors; 3.4% of 340,000 active; also: potency is read from the fitted curve at half-maximal effect
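Infectious HCVcc-Cre (~0.5 moi) was added to cells just after compound, with cells seeded 4 h earlier at 1,000 per well. Luciferase activity after 44 h culture reported infection; substrate was incubated 15 min at room temperature before reading.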
* hit, by the source's call; ? = inconclusive; / = not tested or not shown; ! = a repeat was not active; [ ] = dose if it differs, or a comment. Unless noted, calls follow the shape of the dose curve; as a rule, active = well fitted inhibition curve with a large enough effect; inconclusive = small, poorly fitted or top-dose-only effect, or another doubt; inactive = no such curve, though single readings can be large or run the other way. % is scaled to controls: 0 for no effect and ±100 for the full control effect.

SMILES | LASV entry inh | Pf growth 48h | HCMV antiviral | Marburg entry inh | Pf growth 96h | HCV inh
CCOC(=O)Nc1ccc2c(CN3CCN(S(=O)(=O)c4ccccc4F)CC3)cc(=O)oc2c1 | ? | 9.28µM* | ? | ? | 10.4µM* | ?
CCOc1ccc(NC(=O)C2CCN(S(=O)(=O)c3ccc4c(c3)CC(C)N4C(C)=O)CC2)cc1 (stereo unspecified) | -24.6%[46.1 µM] | ? | ? | -15.3%[46.1 µM] | -10.4% | ?
CCCCNC(=O)CC1N=C2c3ccccc3N=C(SCC(=O)Nc3cccc(OC)c3)N2C1=O (stereo unspecified) | 0.4% | ? | -18.9 | ? | ? | -21.0%
CCOC(=O)C1=C(Nc2ccc(C)cc2)CC(C)(O)C(C(=O)OCC)C1c1ccccc1 (stereo unspecified) | 2.9% | 11.7µM* | 71.0 | 0.0% | 13.1µM* | 3.2%
CCCn1c(SCC(=O)Nc2cccc(S(=O)(=O)N(C)C)c2)nc2ccccc2c1=O | -16.4%[46.1 µM] | ? | -16.9 | 11.2µM* | ? | ?
Cc1ccc(S(=O)(=O)/N=C2\C=C(Nc3cccc(C(=O)O)c3)C(=O)c3ccccc32)c(C)c1 | ? | 1.65µM* | -72.6* | ? | 19.3% | 10.5%
S=C(NCc1ccccc1)NCc1cccc(CNC(=S)NCc2ccccc2)c1 | ? | -11.5% | -5.8 | ? | 0.1% | ?
CCN(CC)C(=O)CN1C(=O)/C(=C/c2ccccc2)SC1=S | / | -3.0% | -63.1* | / | ? | ?
CC(=O)C(=[N+]=[N-])C(=O)NCc1ccccc1 | -3.4% | 11.7% | 8.5 | 4.1% | ? | 19.1%
COc1cccc(C(NC(=O)c2ccccc2F)NC(=O)c2ccccc2F)c1 | ? | 13.1µM* | 4.8 | -28.3% | ? | -19.2%
Cc1cccc(C)c1NC(=O)CN(C)CC(=O)Nc1ccccc1Oc1ccccc1 | ? | ? | -25.7 | ? | 11.7µM* | 3.2%
COc1ccc(S(=O)(=O)N(CC(=O)N(C)Cc2ccccc2)c2ccc(Cl)cc2)cc1 | ? | / | -30.2 | -12.6%[46.1 µM] | / | /
COCCn1c(C)cc(C(=O)CSc2nc3ccccc3c(=O)[nH]2)c1C | ? | 10.1% | 15.4 | ? | 0.294µM* | 8.91µM*
Cc1cc(NC(=O)CCN2C(=O)/C(=C\c3ccccc3Cl)SC2=S)no1 | 0.7%[46.1 µM] | 21.6% | -39.9 | 10.3%[46.1 µM] | 0.0329µM* | -12.0%
O=C(CN1C(=O)NC(c2ccccc2)(c2ccccc2)C1=O)NCc1ccc(F)cc1 | / | / | -17.9 | / | / | -21.2%
COCCCNC(=S)N(CCO)Cc1cc2cc3c(cc2[nH]c1=O)OCO3 | 4.2%[46.1 µM] | -1.1% | 38.9 | 7.0%[46.1 µM] | -14.0% | 9.7%
Cc1cc(/C=C2/NC(=O)NC2=O)c(C)n1-c1ccc(C#N)cc1 | -16.3% | -8.0% | -33.1 | 4.0%[46.1 µM] | ? | -1.3%
CCC(=O)c1ccc(O)cc1 | -4.1% | 4.5% | -25.9 | ? | 15.1µM*! | 2.5%[8.37 µM]
CCCn1nnc(NC(=O)/C=C/c2cc(Br)ccc2OC)n1 | -16.9% | 9.7% | ? | -7.3% | 2.5% | ?
CCN(CC)CC(=O)c1c[nH]c2ccccc12 | -1.2% | -9.7% | -2.2 | -5.2% | 2.94µM* | 12.4%
Cc1cccc2sc(N(CCN(C)C)C(=O)/C=C/c3cccs3)nc12 | ? | ? | -77.4* | ? | ? | ?
CC(=O)Nc1nc2cc([N+](=O)[O-])ccc2s1 | / | 31.5% | 8.2 | / | 3.2% | -1.7%
CCOC(=O)c1c(CSc2ccccc2)oc2ccc(O)cc12 | ? | ? | 24.4 | ? | -11.2% | ?
COc1ccc(CCNC(=O)Cn2cc(C(F)(F)F)cc(Cl)c2=O)cc1 | -6.1% | -2.0% | ? | ? | 20.7% | 5.8%
CC1CCCN(C(=O)c2cc3c(Cl)nc4ccccc4c3s2)C1 (stereo unspecified) | -1.2%[46.1 µM] | / | -3.5 | 23.1%[46.1 µM] | / | /
SMILES | LASV entry inh | Pf growth 48h | HCMV antiviral | Marburg entry inh | Pf growth 96h | HCV inh
CC1(C)Cc2nc(-c3ccccc3)nc(SCC(O)CO)c2CO1 (stereo unspecified) | / | -6.7% | -7.1 | / | 10.4µM* | -16.6%
COc1cccc(S(=O)(=O)Nc2ccc(C(=O)Nc3ccncc3)cc2)c1 | ? | -24.4% | -5.4 | ? | 8.28µM* | -11.2%
CCOC(=O)c1[nH]c2ccccc2c1NC(=O)c1ccc(S(=O)(=O)N(C)C)cc1 | -9.6% | 10.4µM* | 1.3 | 2.2% | 10.4µM* | 7.4%
CCc1nn2c(=O)cc(N3CCN(c4cc(C)nc5ccccc45)CC3)nc2s1 | / | ? | / | / | / | 19.0%
Cc1cc(C)c(Cc2c(C)nc3c(C(=O)NCc4ccco4)cnn3c2C)c(C)c1 | -15.0% | / | -98.9* | ? | 11.7µM* | 8.91µM*
O=C(COC(=O)c1nc(Cl)ccc1Cl)c1ccccc1Cl | 25.4%[46.1 µM] | -3.8% | -10.0 | ? | 39.3% | -3.5%
CCCCCn1c(N)c(-c2nc3ccccc3s2)c2c([N+](=O)[O-])nn(CC)c(=O)c21 | 10.8% | / | -6.3 | 2.91µM* | 5.4% | 11.2µM*
CCOC(=O)c1ccc(NC(=O)CSc2nc3c(cc2C#N)N2CCC3CC2)cc1 | -15.4%[46.1 µM] | / | 5.5 | ? | / | /
CCC(C)C1NC(=O)C2CCCN2C(=O)C(CC(C)C)OC(=O)CCNC(=O)C(C)N(C)C(=O)C(C(C)C)N(C)C1=O (stereo unspecified) | 3.16µM* | / | -86.8* | 2µM* | / | ?
Cc1ccc(NC(=O)CNC(c2ccccc2)c2ccccc2)c(F)c1 | 3.3% | -25.3% | -22.9 | -26.2% | ? | 7.7%
Cc1ccccc1-n1c(SCc2c(C)noc2C)nnc1-c1c[nH]c2ccccc12 | ? | ? | 25.2 | ? | 14.7µM* | ?
COc1cc2c(cc1OC)CN(c1ccc([N+](=O)[O-])cc1Cl)CC2 | -8.4% | ? | -24.0 | ? | ? | ?
CCCN(CCC)[C@H]1CCc2ccc(O)cc2C1 | / | / | / | -15.3% | / | /
CCc1ccc(CN2CCCC(C(=O)N3CCCCC3)C2)cc1 (stereo unspecified) | -1.0%[46.1 µM] | 0.0% | 28.6 | ? | -1.6% | ?
